Shown are actives, neighbours in structure and some others; about 3% of the full set was active somewhere.
KKLEB tox: CF airway cell cytotoxicity counter-screen | KKLEB CF airway cells viability, ATPlite luminescence, overnight; hits give low values; cells stimulated with P. aeruginosa culture filtrate | AID 602141 | activity change (cytotoxicity), % at 5 µM | 360,000 compounds, 0.36% hits;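 active means corrected activity change at or below -50% at 5 µM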
ABHD5-PLIN5 inh: inhibitors of human ABHD5-perilipin-5 interaction; Q00G26+Q8WTS1; Split G. princeps luciferase complementation, luminescence, 4 h; inhibition, % at 4 µM; 360,000 compounds, 0.78% hits; AID 602281;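 active means inhibition above the mean inhibition across every tested compound plus 3 SD, cut at about 22% in these data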
Target sequence (Q00G26 whole entry, looked up): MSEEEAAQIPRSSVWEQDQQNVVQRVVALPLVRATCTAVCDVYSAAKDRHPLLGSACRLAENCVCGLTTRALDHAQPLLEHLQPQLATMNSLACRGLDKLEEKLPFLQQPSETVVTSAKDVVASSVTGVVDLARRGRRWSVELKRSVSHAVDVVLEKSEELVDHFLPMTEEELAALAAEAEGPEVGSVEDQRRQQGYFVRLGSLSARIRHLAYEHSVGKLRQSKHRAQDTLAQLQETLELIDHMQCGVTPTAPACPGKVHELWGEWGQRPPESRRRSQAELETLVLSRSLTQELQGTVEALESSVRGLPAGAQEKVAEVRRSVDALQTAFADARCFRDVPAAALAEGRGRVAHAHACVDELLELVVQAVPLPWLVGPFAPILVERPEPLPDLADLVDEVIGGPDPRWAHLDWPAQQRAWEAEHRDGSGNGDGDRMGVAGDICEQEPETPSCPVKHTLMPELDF
Target sequence (Q8WTS1 whole entry, looked up): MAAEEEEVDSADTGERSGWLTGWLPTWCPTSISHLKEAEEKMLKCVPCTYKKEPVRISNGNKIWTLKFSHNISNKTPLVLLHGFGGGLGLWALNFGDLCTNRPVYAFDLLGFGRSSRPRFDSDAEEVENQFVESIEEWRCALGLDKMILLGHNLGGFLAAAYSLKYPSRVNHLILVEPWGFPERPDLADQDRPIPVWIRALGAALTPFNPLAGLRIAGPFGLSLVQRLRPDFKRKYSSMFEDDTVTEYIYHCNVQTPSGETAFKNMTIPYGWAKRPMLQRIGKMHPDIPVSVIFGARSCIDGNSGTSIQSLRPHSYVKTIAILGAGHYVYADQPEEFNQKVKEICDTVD
Peg3 promoter: reduces Peg3 promoter-driven luciferase expression in HeLa | AID 588405 | 360,000 compounds, 1.7% hits | inhibition, % at 20 µM | HeLa PEG-Prom luciferase reporter, luminescence, overnight;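 active means inhibition of at least 50% at 20 µM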
MITF TRPM1 inh: reduces MITF-dependent TRPM1 promoter luciferase signal. inhibition, % at 12.5 µM. 330,000 compounds, 0.83% hits. AID 488899. SK-MEL-5 TRPM1 promoter luciferase, 24 h;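 active means mean inhibition across replicates of 60% or more, whatever share of single replicates reaches that level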
HIF-2a block: blocks HIF-2a reporter activity; 360,000 compounds, 0.72% hits; inhibition, % at 18.8 µM; 786-0 RCC cells HIF-2a reporter, luciferase luminescence, overnight;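 active means inhibition of the luminescence signal of 40% or more relative to plate controls, in a single-dose primary screen at 18.75 µM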
CF NFkB inh: blocks PAF-induced NF-kB reporter in cystic fibrosis cells; KKLEB NF-kB-GFP reporter, GFP fluorescence overnight; inhibition, % at 5 µM; 360,000 compounds, 0.86% hits;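 active means at least 50% inhibition at 5 µM, scaled per plate between neutral and stimulator controls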;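 further: PAF is a Pseudomonas aeruginosa culture filtrate used as stimulus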
Hits are given with their value; . = inactive; / = no result shown.

SMILES	KKLEB tox	ABHD5-PLIN5 inh	Peg3 promoter	MITF TRPM1 inh	HIF-2a block	CF NFkB inh
CC1=CC(C)(C)N(S(=O)(=O)c2ccc(C)cc2)c2cc(C)ccc21	.	.	.	.	.	51
Cc1nc(NCCc2ccc(F)cc2)c(C#N)c(C)c1[N+](=O)[O-]	.	.	51	.	.	.
C=CCNC(=S)N/N=C/c1cn(-c2ccccc2)nc1-c1ccc(OC)cc1	-53	.	.	.	.	53
CC(C)CNc1cc(N2CCCC2)ccc1[N+](=O)[O-]	.	.	54	.	.	.
CCC1(CC)NC(=O)N(CC(=O)N2N=C(c3ccc(Cl)cc3)CC2c2ccco2)C1=O (stereo unspecified)	.	22	.	.	.	.
Cc1cccc(NC(=O)CSc2nc3c([nH]c4ccccc43)c(=O)n2C)c1	.	.	.	/	.	.
C/C(=N\Nc1ccc2nncn2n1)c1ccco1	.	.	.	.	.	.
CC(=O)Nc1ccc2sn(-c3ccccc3)c(=O)c2c1	.	84.8	.	/	.	.
CN1CCC/C1=C1/C(=O)N(c2ccccc2)N=C1NC(=O)Nc1cccc(Cl)c1	.	.	.	.	.	.
O=C(NCCc1ccccn1)C1CCCN1S(=O)(=O)c1ccc(Cl)cc1 (stereo unspecified)	.	.	.	.	.	.
COc1ccc(C(=O)/C(C#N)=N/Nc2ccc([N+](=O)[O-])cc2)cc1	.	.	.	72	.	56
COc1ccc2nc(C)cc(Nc3ccc(C)cc3)c2c1	.	.	.	.	.	.
CSc1nc(N)c(C(=O)N(c2ccccc2)c2ccccc2)s1	.	.	.	/	.	.
Cc1cc(NC(=S)NC(=O)c2ccccc2)ccc1-c1cc2ccccc2oc1=O	-61	.	.	.	.	56
COc1ccc(S(=O)(=O)N2CCC(C(=O)N[C@@H](C)C(=O)NCc3ccncc3)CC2)cc1	.	.	.	.	.	.
Cc1ccc(Nc2nc(NCc3ccco3)c3ccccc3n2)cc1	.	.	106	.	.	.
CC(CN(C)Cc1ccccc1)OC(=O)c1ccc(F)cc1 (stereo unspecified)	.	.	.	.	.	.
COc1cc(/C=N\NC(=O)c2ccc(-c3ccccc3)cc2)cc(Br)c1O	.	.	.	.	.	64.9
CCn1nnc(NC(=O)c2ccco2)n1	.	.	.	.	.	.
C/C(=N\NC(=O)c1ccc(Cl)cc1)c1ccccn1	.	.	.	.	.	.
CN1CCN(c2ccc(-c3cc(NC=O)c4ncc(-c5ccccc5)n4c3)cc2)CC1	.	.	79	/	.	.
Cc1ccc(-c2nc3ccccc3[nH]2)cc1NC(=O)c1sc2cc(Cl)ccc2c1Cl	.	.	83	.	.	.
CCCCNC(=O)C1(C)CCCCN1C(=O)c1ccc2c(c1)CCO2 (stereo unspecified)	.	.	.	/	.	.
CCOC(=O)N1CCN(C(=O)COC(=O)c2ccccc2NCCO)CC1	.	.	.	.	.	.
Fc1ccccc1COc1ccc(Br)cc1CNCc1ccncc1	.	.	56	.	.	.
SMILES	KKLEB tox	ABHD5-PLIN5 inh	Peg3 promoter	MITF TRPM1 inh	HIF-2a block	CF NFkB inh
C=CCNC(=O)CSc1nnc(-c2ccccc2Br)n1-c1cccc(C(F)(F)F)c1	.	.	52	.	.	.
COC(=O)C1=CN(c2ccc3c(c2)OCO3)C(N)=C(C#N)C1c1cccc(F)c1 (stereo unspecified)	/	.	/	/	.	/
COc1ccc2c(-c3ccc(OCCN4CCCCC4)cc3)c(-c3ccccc3OC)sc2c1	.	.	92.1	.	.	.
Cc1ccc(CCNC(=O)c2nnc(CS(=O)(=O)c3ccccc3)o2)cc1	.	.	62	.	.	.
O=C1c2cccc3cccc(c23)C(=O)N1CC1CCN(CC(O)COCc2ccc3c(c2)OCO3)CC1 (stereo unspecified)	.	.	.	.	.	.
COc1ccccc1CNC(=O)Nc1nc(C(N)CCc2ccccc2)cs1 (stereo unspecified)	.	.	97	/	.	.
Cc1ccc(Nc2cc(C)nn2-c2nc(C)cc(=O)[nH]2)cc1	.	.	108	98	40	52
COc1ccc(-c2csc(NC(=O)CSc3nc4ccccc4c(=O)[nH]3)n2)cc1	.	.	.	.	.	71
CC(=O)c1sc2c(c1OC(=O)c1ccc(Cl)cc1)c(=O)n(-c1ccccc1)c(=S)n2-c1ccccc1	.	.	.	.	.	.
COc1cccc(CNC(=O)CCS(=O)(=O)c2ccc3c(c2)CC(C)N3C(=O)C2CC2)c1 (stereo unspecified)	.	.	.	.	.	.
CC(NC(=O)COc1ccc(/C=N/NC(=O)CO)cc1)c1ccccc1 (stereo unspecified)	.	.	.	.	.	.
Cc1ccc(NC(=O)c2ncn(CCCN[C@H](C)c3cccc4ccccc34)n2)cc1C	.	.	85	.	.	.
Clc1ccccc1OCc1nnc(-c2ccccc2Br)o1	.	.	.	.	.	.
CC[C@]12c3[nH]c4ccc(OC)cc4c3CCN1C(=O)C(CC(=O)NC/C=C(\C)CCC=C(C)C)C[C@@H]2C(=O)N1CCN(C(=O)C2CC2)CC1 (stereo partly specified)	.	.	.	.	.	.
CC(C)(C)OC(=O)NCCCCCNC(=O)c1nc[nH]c1C(=O)NCc1ccc(CNC(=O)OC(C)(C)C)cc1	.	.	80	.	.	.
O=C(OCN1C(=O)c2ccccc2C1=O)c1cccnc1SC(F)F	.	.	.	.	.	.
CCOC(=O)c1nc2sc(C)c(C)c2c(=O)[nH]1	.	.	.	.	.	.
O=c1c2cc(F)ccc2sn1-c1ccc(F)cc1	.	32.6	.	.	.	.
OCC1(CCc2ccccc2)CCN(Cc2cc(F)ccc2-n2cccn2)CC1	.	.	.	.	.	.
CN(C)CCCn1c(SCC(=O)N2c3ccccc3Sc3ccccc32)nc2ccccc2c1=O	.	.	107	.	.	.
C[n+]1cn(CC(O)COCc2ccccc2)c2ccccc21 (stereo unspecified)	.	.	.	.	.	.
CCn1c(/C=C/c2cc(Br)ccc2O)nc2ccccc2c1=O	.	.	68	.	.	.
CSCC[C@H](NC(=O)Cc1c(C)c2cc3c4c(oc3cc2oc1=O)CCCC4)C(=O)O	.	.	.	.	.	.
CCOc1cccc2cc(C(=O)N3CC(C)OC(C)C3)c(=O)oc12 (stereo unspecified)	.	.	53	.	.	.
CCOC(=O)c1c(C)[nH]c(C)c1S(=O)(=O)N(C)CC(=O)Nc1cccc(C)n1	.	.	.	.	.	.
O=C1NC2CCCCC2C(=O)N1OS(=O)(=O)c1ccccc1 (stereo unspecified)	.	.	51	.	.	.
Cc1cccc(C)c1NC(=O)CCCSc1nc2ccccc2s1	.	.	.	.	.	.
